Results on 40 compounds are retold here after PubChem BioAssay (NCATS).

Results filed as inconclusive are left out. Where a call stands in place of a potency, no number is given. Unmarked numbers belong to inactive results. The source made the active and inactive calls. The call rests on the fitted dose curve; in most records, active means well fitted inhibition curve with a large enough effect; inconclusive means small, poorly fitted or top-dose-only effect; inactive means flat fitted curve, though single readings scatter.
Potency means the concentration at half of the fitted maximal effect.

Glutathione peroxidase 1 (Homo sapiens), sequence (P07203 whole entry, looked up): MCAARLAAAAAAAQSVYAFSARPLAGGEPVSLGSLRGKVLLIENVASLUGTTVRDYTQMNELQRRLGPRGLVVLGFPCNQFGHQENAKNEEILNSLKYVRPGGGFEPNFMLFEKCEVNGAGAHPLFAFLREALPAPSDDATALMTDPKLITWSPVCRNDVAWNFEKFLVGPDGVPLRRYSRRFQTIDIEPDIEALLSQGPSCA

The assay concerns the target Glutathione peroxidase 1 (Homo sapiens) (UniProt P07203). Put plainly: Primary qHTS Assay for Inhibitors of Recombinant Selenoprotein Glutathione Peroxidase 1 (GPX1) (AID 1845191). Further: nearly all actives have a fitted effect of over 65% in size. Particulars: recombinant GPX1, GR-coupled NADPH fluorescence, 15 min; series mostly up to 48.8 µM; activity, negative = inhibition: at the top concentration. An excerpt: Assay Provider: Elias S.J. Arner MD PhD.
Department of Medical Biochemistry and Biophysics
Karolinska Institutet, Solna, Stockholm, Sweden
Selenoprotein glutathione peroxidases (GPX), like the ubiquitously expressed GPX1 and the ferroptosis modulator GPX4, enact their antioxidant activities by reducing hydroperoxides using glutathione. […] GPX1 and GPX4 inhibitors have thus shown promise as anti-cancer agents. Existing inhibitors are often promiscuous, or modulate GPX activity only indirectly, so novel direct inhibitors identified through screening against GPX1 and GPX4 could be valuable. Here, we developed optimized glutathione reductase (GR)-coupled GPX assays for the biochemical high-throughput screen (HTS) of almost 12,000 compounds with known mechanisms of action. Initial hits were triaged using a GR counter-screen, assessed for isoform specificity using a separate GPX2 assay, and were assessed for general selenocysteine-targeting activity using a thioredoxin reductase (TXNRD1) assay. With this suite of assays, we identified novel GPX1/GPX2- and GPX4-specific inhibitors and can here present a validated pipeline for future discovery research for selenoprotein-targeting agents.
SEQUENCE No. (e.g., 1, 2, 3, etc.); […] (e.g., Cells, Incubation, Reagent, etc.); VALUE; DESCRIPTION.
1; Reagent 1; 3 uL; GPx1 enzyme or no enzyme control in 1536-well, black, solid Greiner assay plate.
2; Compound; 25 nL; Kalypsis pin tool (Wako USA) equipped with a 1536-well pin head.
3; Incubation; 30 min; room temperature.
4; Reagent 2; 1 uL; 10 nM GPX1, 1 mM GSH, 0.5 mM CHP, 0.5 mM NADPH, 100 nM GR, 0.01% BSA substrate
5; Detection; Fluorescence; ViewLux microplate reader, excitation 340 nm and emission 450 nm.
6; Incubation; 15 min; room temperature.
7; Detection; Fluorescence; ViewLux microplate reader, excitation 340 nm and emission 450 nm.
NOTES (numbers refer to Sequence numbers above)
1. 3 uL of 16.66 nM GPX1 and 0.016% BSA in assay buffer (50 mM Tris-HCl, 2 mM EDTA (pH 7.5), 150 mM NaCl) was added to columns 3-48 of 1536-well assay plates using a BioRAPTR Flying Reagent Dispenser (Let's Go Robotics (LGR), Carlsbad, CA). A no-enzyme control (0.01% BSA in TES assay buffer) was added to columns 1-2.
2. 25 nL of test compounds and DMSO controls were added to each well with a pin tool (Kalypsys).
3. The assay plates were incubated for 30 minutes at room temperature.
4. 1 uL of master mix (500 nM glutathione reductase (GR), 5 mM reduced glutathione (GSH), 2.5 mM NADPH in assay buffer) was added. 1 uL of cumene hydroperoxide (CHP) ([2.5 mM] in 50% EtOH) was then added within 5 minutes to initiate the reaction. Final concentrations were: 10 nM GPX1, 1 mM GSH, 0.5 mM CHP, 0.5 mM NADPH, 100 nM GR, 0.01% BSA.
5. Initial fluorescence readout (t=0) at 340/450 nm was measured using a ViewLux multimodal detector (PerkinElmer, Waltham, MA).
7. Endpoint fluorescence readout (t=15) at 340/450 nm was measured 15 min after room temperature incubation.
On the technique in general: In qHTS, concentration-response curves come from the screen itself.
As to `CC(C)(C)CC(C)(C)c1ccc(OCCOCC[N+](C)(C)Cc2ccccc2)cc1`, the Potency result is “inactive”.
`O=C(O)CCCCC(=O)O`: the “activity, negative = inhibition” value is -25.9%.
In the case of `CN(C)CC/C=C1/c2ccccc2COc2ccc(CC(=O)O)cc21`, the Potency result is “inactive”.
As to `CCCN1CCCC[C@H]1C(=O)Nc1c(C)cccc1C`, the “activity, negative = inhibition” value was -16.1%.
Consider `CC(=O)OCC(=O)[C@@]12N=C(C)O[C@@H]1C[C@H]1[C@@H]3CCC4=CC(=O)C=C[C@]4(C)[C@H]3[C@@H](O)C[C@@]12C`, for which the Potency result was “inactive”.
On the same count and under the same terms, then `C[N+]1(CCCCC[N+]2(C)CCCC2)CCCC1`, with “inactive”.
With `Cc1c(C(N)=O)cc([N+](=O)[O-])cc1[N+](=O)[O-]`, the result was inactive.
Take `CCCCCCCCCCCCCCCCCC(=O)OCC(O)CO` (stereo not given): the outcome was inactive.
The same measure, in the same setting: the result for `C1CCc2nnnn2CC1` reads “inactive”; that for `O=C1CCC(c2ccc(-n3ccnc3)cc2)=NN1`, “inactive”.
As to `CC(C)C[C@H]1C(=O)N2CCC[C@H]2[C@]2(O)O[C@](NC(=O)[C@@H]3C=C4c5cccc6[nH]c(Br)c(c56)C[C@H]4N(C)C3)(C(C)C)C(=O)N12`, the Potency entry is “inactive”.
For `C[C@@H]1C[C@H]2[C@@H]3CCC4=CC(=O)C=C[C@]4(C)[C@@]3(F)[C@@H](O)C[C@]2(C)[C@H]1C(=O)CO`, the “activity, negative = inhibition” value is -5.09%.
The same measure, in the same setting: then `CC(=O)Oc1ccc(C(=C2CCCCC2)c2ccc(OC(C)=O)cc2)cc1`, with -16%.
On to `COc1cccc(OC)c1C(=O)N[C@@H]1C(=O)N2[C@@H]1SC(C)(C)[C@@H]2C(=O)O`, for which the Potency result was “inactive”.
On to `O=c1ccc2ccccc2o1`, for which the “activity, negative = inhibition” value is 1.45%.
Take `CCCCCCCCCCCCCCCCOP(=O)([O-])OCC[N+](C)(C)C`: the result was inactive.
For the compound `Cc1ccc(C(=O)C(C)CN2CCCCC2)cc1` (stereo not given), the Potency entry is “inactive”.
Regarding `CCCCOc1ccc(C(=O)CCN2CCCCC2)cc1`, the result was inactive.
On the same count and under the same terms, the result for `COC(=O)[C@H]1[C@H]2C[C@H]3c4[nH]c5ccccc5c4CCN3C[C@H]2CC[C@@H]1O` reads “inactive”.
With `CC1(C)CCC(NC(=O)[C@@H](N)CCC(=O)O)CC1`, the “activity, negative = inhibition” value is -7.8%.
As to `C[C@H](O)C(=O)Nc1c(I)c(C(=O)NC(CO)CO)c(I)c(C(=O)NC(CO)CO)c1I`, the “activity, negative = inhibition” value is -6.35%.
The same measure, in the same setting: then `COC1=CC(=O)C[C@@H](C)[C@]12Oc1c(Cl)c(OC)cc(OC)c1C2=O`, with -20%.
Regarding `CN1CCN(C(c2ccccc2)c2ccccc2)CC1`, the Potency entry was “inactive”.
As to `C[n+]1c2cc(N)ccc2cc2ccc(N)cc21` (tested in a mixture with another compound), the “activity, negative = inhibition” value was -25%.
As for `OC[C@H]1O[C@H](O[C@]2(CCl)O[C@H](CCl)[C@@H](O)[C@@H]2O)[C@H](O)[C@@H](O)[C@H]1Cl`, the Potency entry was “inactive”.
In the case of `Cc1ccccc1C(=O)Nc1ccc(C(=O)N2CCCC(N(C)C)c3ccccc32)cc1` (stereo not given), the outcome was inactive.
Take `O=c1c(-c2ccccc2)c1-c1ccccc1`: the “activity, negative = inhibition” value was -14.8%.
As for `CC(C)N=C(N)/N=C(\N)Nc1ccc(Cl)cc1`, the result was inactive.
As for `Cc1nc2n(c(=O)c1CCN1CCC(c3noc4cc(F)ccc34)CC1)CCC[C@H]2O`, the Potency entry was “inactive”.
`COc1ccc(CCN2CCC(Nc3nc4ccccc4n3Cc3ccc(F)cc3)CC2)cc1`: the “activity, negative = inhibition” value is -28.1%.
On to `CC1(C)O[C@@H]2C[C@H]3[C@@H]4C[C@H](F)C5=CC(=O)C=C[C@]5(C)[C@H]4[C@@H](O)C[C@]3(C)[C@]2(C(=O)CO)O1`, for which the Potency result was “inactive”.
`CC(=O)OCC(=O)[C@@]1(O)CC[C@H]2[C@@H]3CCC4=CC(=O)C=C[C@]4(C)[C@H]3[C@@H](O)C[C@@]21C`: the Potency entry is “inactive”.
With `Cc1c(N(C)CS(=O)(=O)O)c(=O)n(-c2ccccc2)n1C`, the Potency was 3.21 µM (active).
Take `CCCCc1nc(Cl)c(CO)n1Cc1ccc(-c2ccccc2-c2nn[nH]n2)cc1`: the Potency entry is “inactive”.
Consider `C[C@]12CC[C@@H]3c4ccc(O)cc4CC[C@H]3[C@@H]1CC[C@@H]2O`, for which the Potency entry was “inactive”.
As for `O=C(OCCOCCO)c1ccccc1Nc1cccc(C(F)(F)F)c1`, the “activity, negative = inhibition” value was -14.7%.
Still for that read-out and setting: then `COc1cccc(CCc2ccccc2OCC(CN(C)C)OC(=O)CCC(=O)O)c1` (stereo not given), with -4.56%; and `Cc1c(C(C)C)c(=O)n(-c2ccccc2)n1C`, with -4.99%.
Take `CC(=O)Oc1ccc2c(c1)CC[C@@H]1[C@@H]2CC[C@]2(C)[C@@H](O)CC[C@@H]12`: the result was inactive.
Turning to `C/C=C/c1ccc(OC)cc1`, the result was inactive.
